A short description of assay [1]: EP2 hit retest with parallel cAMP counter-assays – cell-based, five parallel assays, C6 glioma, HEK293, counter-screen for EP2 modulator project, confirmation (AID 1080). As to conditions: C6 glioma EP2 cells, cAMP HTRF induction. (In general: A counterscreen serves to expose hits that act by an unwanted route or on another target.)
In assay [2] the target is Prostaglandin E2 receptor EP2 subtype (Homo sapiens) (UniProt P43116). The description is as above. As to conditions: C6 glioma EP2 cells, cAMP HTRF induction; stronger effect = higher value; screened at 20 µM (by protocol); percent of 1 uM PGE2 response; plus low (about EC15) PGE2 agonist. A general note: In TR-FRET formats the signal depends on donor and acceptor labels being close together.

The mark [3] stands for this setting: measured here: EP4 receptor counter-screen, percent of 1 uM PGE2 response, plus low (about EC15) PGE2 agonist.
Where [4] appears, read: measured here: beta2 adrenergic HEK293 counter-screen.
[5] abbreviates: measured here: cAMP conditions counter-screen.
Setting [6] is: measured here: parent C6 cells counter-screen.

SMILES strings stand for the structures. Among all 1,300 compounds or so, about 640 (49%) were called active.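 The calls were made as follows: active = cAMP induction above 50% in the main assay while under 30% in all four parallel counter assays; inactive = the rest.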 The set was probably picked from earlier hits. These entries were drawn from the full list.

As to `CN(C)Cc1ccc(F)cc1Sc1cc(Cl)ccc1Cl`, the cAMP induction in assay [1] (setting [3]) is -1.47%; in assay [1] (setting [4]), -10.1%; in assay [1] (setting [5]), -3.1%; in assay [1] (setting [6]), 2.77%; in assay [2], 45.2% (inactive).

For the compound `Cc1ccc(-n2c(SCC(=O)Nc3ccc4c(c3)OCO4)nnc2-c2ccoc2C)cc1`, the cAMP induction in assay [1] (setting [3]) was 7.89%; in assay [1] (setting [4]) it was -0.777%; in assay [1] (setting [5]) it was -1.2%; in assay [1] (setting [6]), -1.05%; in assay [2], 40.3% (inactive).

On to `CCCCCn1c(SCCC(C)C)nc2c1c(=O)[nH]c(=O)n2C`, for which the cAMP induction in assay [1] (setting [3]) is -16.3%; in assay [1] (setting [4]) it was -18.1%; in assay [1] (setting [5]), 1.4%; in assay [1] (setting [6]), -0.767%; in assay [2] it was 59.3% (active).

As for `CCOCC(=O)Nc1sc2c(c1C(=O)OCC)CCCC2`, the cAMP induction is -16% in assay [1] (setting [3]); 3.07% in assay [1] (setting [4]); 3.98% in assay [1] (setting [5]); 1.75% in assay [1] (setting [6]); 40.6% (inactive) in assay [2].

Turning to `COc1ccccc1NC(=O)CSc1nnc(Cn2nnc(-c3ccccc3)n2)n1-c1ccccc1`, the cAMP induction in assay [1] (setting [3]) was -5.84%; in assay [1] (setting [4]), -2.51%; in assay [1] (setting [5]), 2.46%; in assay [1] (setting [6]), 3.99%; in assay [2], 61.9% (active).

In the case of `CCOC(=O)C(CC)Sc1ncnc2c1nnn2-c1ccc(F)cc1` (stereo not given), the cAMP induction in assay [1] (setting [3]) was -7.74%; in assay [1] (setting [4]) it was 17%; in assay [1] (setting [5]), 0.993%; in assay [1] (setting [6]), 2.03%; in assay [2] it was 50.7% (active).

`O=C(Nc1ccccc1N1CCCCC1)c1ccc2nccnc2c1`: the cAMP induction in assay [1] (setting [3]) was -20.6%; in assay [1] (setting [4]), -12.3%; in assay [1] (setting [5]), -1.35%; in assay [1] (setting [6]) it was -3.85%; in assay [2], 56.9% (active).

Turning to `CCOC(=O)c1c(N)nn(C(=O)c2ccccc2)c1-c1ccccc1`, the cAMP induction in assay [1] (setting [3]) was -2.57%; in assay [1] (setting [4]), -8.03%; in assay [1] (setting [5]) it was 0.963%; in assay [1] (setting [6]) it was -2.53%; in assay [2], 53.3% (active).

For the compound `Cc1cc(NC(=O)CN2CCCC(C)C2)n(-c2nc3ccccc3s2)n1` (stereo not given), the cAMP induction in assay [1] (setting [3]) is 16.2%; in assay [1] (setting [4]) it was 6.5%; in assay [1] (setting [5]), -2.07%; in assay [1] (setting [6]), -6.69%; in assay [2], 50.7% (active).

Take `COC(=O)C1=C(C)N(C)C(C)=C(C(=O)OC)C1c1cccc(Br)c1`: the cAMP induction in assay [1] (setting [3]) was -5.89%; in assay [1] (setting [4]) it was 5.82%; in assay [1] (setting [5]), -5.28%; in assay [1] (setting [6]), 1.49%; in assay [2], 46% (inactive).

Turning to `COc1ccc(C)c(Cn2c(-c3nonc3N)nc3ccccc32)c1`, the cAMP induction in assay [1] (setting [3]) was 4.7%; in assay [1] (setting [4]) it was -6.52%; in assay [1] (setting [5]), 1.9%; in assay [1] (setting [6]) it was 1.52%; in assay [2], 69.6% (active).

`COc1c2c(cc3occ(-c4ccc5c(c4)OCO5)c(=O)c13)OC(C)(C)C=C2`: the cAMP induction was -0.877% in assay [1] (setting [3]); -13.4% in assay [1] (setting [4]); 2.3% in assay [1] (setting [5]); 4.12% in assay [1] (setting [6]); 46.1% (inactive) in assay [2].

Take `O=c1c2ccccc2c(-c2ccc(Br)cc2)nn1Cc1ccccc1`: the cAMP induction in assay [1] (setting [3]) is 4.3%; in assay [1] (setting [4]), 8.28%; in assay [1] (setting [5]), -3.64%; in assay [1] (setting [6]), 0.753%; in assay [2] it was 72.8% (active).

As to `FC(F)(F)c1cccc(-c2cc3ccccc3nc2N2CCCC2)c1`, the cAMP induction is 17.7% in assay [1] (setting [3]); -13% in assay [1] (setting [4]); -2.73% in assay [1] (setting [5]); -3.28% in assay [1] (setting [6]); 52.7% (active) in assay [2].

`CC1(C)CC2CC(C)(CN2c2ncnc3ccc(Br)cc23)C1` (stereo not given): the cAMP induction in assay [1] (setting [3]) was -0.537%; in assay [1] (setting [4]), -0.287%; in assay [1] (setting [5]), 6.56%; in assay [1] (setting [6]) it was 5.43%; in assay [2], 25.7% (inactive).

For `CC1(C)Cc2nc3sc4c(SCC(=O)NC(c5ccccc5)c5ccccc5)ncnc4c3cc2CO1`, the cAMP induction was 71.8% in assay [1] (setting [3]); 71.7% in assay [1] (setting [4]); 70.8% in assay [1] (setting [5]); 70% in assay [1] (setting [6]); 68.6% (inactive) in assay [2].

In the case of `O=c1cc(N2CCCCC2)c(-c2ccccc2)nn1Cc1cccc(F)c1`, the cAMP induction in assay [1] (setting [3]) is -7.11%; in assay [1] (setting [4]), -13%; in assay [1] (setting [5]), 3.15%; in assay [1] (setting [6]), 3.46%; in assay [2], 79.6% (active).

For `COC(=O)CSc1nc2c(c(C3CC=CCC3)c1C#N)CCC2` (stereo not given), the cAMP induction in assay [1] (setting [3]) was 1.11%; in assay [1] (setting [4]), 7.56%; in assay [1] (setting [5]), 3.4%; in assay [1] (setting [6]), 4.46%; in assay [2] it was 69.8% (active).

Consider `O=c1[nH]c(CSc2ncc(-c3ccc(F)cc3)n2Cc2ccco2)nc2ccccc12`, for which the cAMP induction in assay [1] (setting [3]) was -12.9%; in assay [1] (setting [4]) it was -5.45%; in assay [1] (setting [5]) it was -6.27%; in assay [1] (setting [6]), -5.69%; in assay [2], 39.9% (inactive).

As to `CSc1nc2ccccc2c(=O)n1Cc1ccc(F)cc1`, the cAMP induction in assay [1] (setting [3]) was 1.87%; in assay [1] (setting [4]) it was 10%; in assay [1] (setting [5]), -3.28%; in assay [1] (setting [6]), 0.81%; in assay [2], 44.6% (inactive).

In the case of `COC(=O)c1sc2[nH]c(=S)n(N)c(=O)c2c1C`, the cAMP induction in assay [1] (setting [3]) is 68.1%; in assay [1] (setting [4]) it was 67.4%; in assay [1] (setting [5]) it was 67.6%; in assay [1] (setting [6]) it was 66.3%; in assay [2] it was 70.6% (inactive).

For `Cc1nc2ccccc2c(-c2ccccc2)c1C(=O)c1ccccc1`, the cAMP induction in assay [1] (setting [3]) was 2.31%; in assay [1] (setting [4]), 4.97%; in assay [1] (setting [5]) it was -6.03%; in assay [1] (setting [6]), -0.11%; in assay [2] it was 88.9% (active).

Take `CC1CCN(c2nc3c(c(=O)[nH]c(=O)n3C)n2CCCc2ccccc2)CC1`: the cAMP induction in assay [1] (setting [3]) is 4.8%; in assay [1] (setting [4]), -2.72%; in assay [1] (setting [5]), -1.35%; in assay [1] (setting [6]), -0.403%; in assay [2] it was 42.2% (inactive).

Turning to `CCN1CCN(c2c(Cl)cccc2NC(=O)c2ccc(Br)o2)CC1`, the cAMP induction in assay [1] (setting [3]) is 9.56%; in assay [1] (setting [4]), -6.35%; in assay [1] (setting [5]), 8.3%; in assay [1] (setting [6]), 10.5%; in assay [2], 45.8% (inactive).

Consider `Cc1cccc(Cn2c(N3CCN(c4ccccc4)CC3)nc3c2c(=O)n(C)c(=O)n3C)c1`, for which the cAMP induction in assay [1] (setting [3]) is -5.29%; in assay [1] (setting [4]), -6.91%; in assay [1] (setting [5]), 5.21%; in assay [1] (setting [6]) it was 1.06%; in assay [2] it was 54.8% (active).

As for `Cc1cccc2cc(CN(Cc3cccs3)C(c3nnnn3C3CCCC3)C(C)C)c(=O)[nH]c12` (stereo not given), the cAMP induction was -2.3% in assay [1] (setting [3]); -6.33% in assay [1] (setting [4]); 1.55% in assay [1] (setting [5]); 3.32% in assay [1] (setting [6]); 59.5% (active) in assay [2].

(Values after PubChem BioAssay AID1080 (Emory University Molecular Libraries Screening Center, 2008).)
